16 compounds from PubChem BioAssay can be followed below.

Activity calls are given as the source filed them.

A short description of assay [1]: binders of probe aFSTL3 on microarray, primary screen, stem cell growth factor project, biochemical, small-molecule microarray, fluorescence 635/667 (AID 1064).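 Further: measures binding of the biotinylated anti-FSTL3 antibody to printed compounds.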 The conditions noted are these: higher = more signal.
The nature of assay [2]: binders from COS7 lysate, DM2A8 probe, primary screen, torsin A project, cell lysate, small-molecule microarray, fluorescence 635/667 (AID 1065). The following applies: higher = more signal, COS7 lysate expressing mutant human TOR1A.
Assay [3] is described as follows: binders of probe aFGF2 on microarray, primary screen, stem cell growth factor project, biochemical, small-molecule microarray, fluorescence 635/667 (AID 1067).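 Further: measures binding of biotinylated aFGF2 protein to printed compounds on slides; z-score merges feature fluorescence and signal-to-noise across triplicate slides.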 The conditions noted are these: higher = more signal.
Assay [4] is described as follows: binders of probe aFGF10 on microarray, primary screen, stem cell growth factor project, biochemical, small-molecule microarray, fluorescence 635/667 (AID 1071).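 Further: score merges 667 nm spot intensity and signal to noise from triplicate slides.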 The following applies: higher = more signal.
Assay [5] addresses Neurogenic locus notch homolog protein 2 (Homo sapiens) (UniProt Q04721). In words: Notch2 binders on small-molecule microarrays, primary screen, biochemical, small-molecule microarray, 635 nm fluorescence, stem cell growth factors (AID 1073). The following applies: Notch2 binding, higher = more signal.
Assay [6] concerns the target Pro-neuregulin-1, membrane-bound isoform (Homo sapiens) (UniProt Q02297). In words: NRG1 binders on small-molecule microarrays, primary screen, psychiatric disease protein project, biochemical, small-molecule microarray, fluorescence 635/667 (AID 1075).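 Further: score combines 667 nm spot fluorescence with signal to noise.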 The conditions noted are these: NRG1 binding, 635 nm fluorescence, higher = more signal.
Assay [7] concerns Neuregulin-1 EGF-like domain. In words: binders of neuregulin-1 EGF-like domain, primary screen, biochemical, small-molecule microarray, 635 nm fluorescence (AID 1081).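 Further: binding of the protein to compounds printed on small-molecule microarray slides.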 The conditions noted are these: small-molecule microarray binding, higher = more signal.
Assay [8] can be described thus: FRG1 promoter luciferase signal modulators, primary screen, FRG1 inhibition for FSHD, cell-based, C2C12 myotubes, firefly/Renilla luciferase, luminescence (AID 1084). The conditions noted are these: higher = more signal, called active from +8 up or from −8 down.
Assay [9] in a line: binders of probe aFST on microarray, primary screen, stem cell growth factor project, biochemical, small-molecule microarray, fluorescence 635/667 (AID 1086).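 Further: score merges 667 nm fluorescence with signal-to-noise of each printed compound spot.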 The following applies: higher = more signal.
A short description of assay [10]: binders of probe aHhip on microarray, primary screen, stem cell growth factor project, biochemical, small-molecule microarray, fluorescence 635/667 (AID 1087).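 Further: score merges spot fluorescence at 667nm with spot signal to noise ratio.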 The conditions noted are these: higher = more signal.

Chain of Pro-neuregulin-1, membrane-bound isoform (Homo sapiens) (Q02297 whole entry, looked up, the tested form may be a part, canonical isoform): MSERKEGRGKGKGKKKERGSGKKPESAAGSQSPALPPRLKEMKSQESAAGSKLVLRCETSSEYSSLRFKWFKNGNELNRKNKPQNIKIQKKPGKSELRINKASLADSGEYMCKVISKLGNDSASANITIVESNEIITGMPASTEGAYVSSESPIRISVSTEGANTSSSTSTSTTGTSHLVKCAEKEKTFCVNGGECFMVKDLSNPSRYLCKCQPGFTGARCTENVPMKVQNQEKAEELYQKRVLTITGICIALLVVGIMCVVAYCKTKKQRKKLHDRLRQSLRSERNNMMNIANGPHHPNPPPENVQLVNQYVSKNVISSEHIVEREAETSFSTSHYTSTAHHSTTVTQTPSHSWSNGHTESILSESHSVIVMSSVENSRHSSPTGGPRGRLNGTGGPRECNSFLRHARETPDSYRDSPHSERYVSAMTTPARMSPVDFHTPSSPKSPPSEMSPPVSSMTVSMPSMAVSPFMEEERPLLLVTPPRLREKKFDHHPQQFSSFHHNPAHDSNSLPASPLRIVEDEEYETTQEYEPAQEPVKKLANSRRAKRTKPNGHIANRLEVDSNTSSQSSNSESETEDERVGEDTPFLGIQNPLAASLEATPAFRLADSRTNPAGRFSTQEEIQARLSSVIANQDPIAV
Chain of Neurogenic locus notch homolog protein 2 (Homo sapiens) (Q04721 whole entry, looked up, canonical isoform): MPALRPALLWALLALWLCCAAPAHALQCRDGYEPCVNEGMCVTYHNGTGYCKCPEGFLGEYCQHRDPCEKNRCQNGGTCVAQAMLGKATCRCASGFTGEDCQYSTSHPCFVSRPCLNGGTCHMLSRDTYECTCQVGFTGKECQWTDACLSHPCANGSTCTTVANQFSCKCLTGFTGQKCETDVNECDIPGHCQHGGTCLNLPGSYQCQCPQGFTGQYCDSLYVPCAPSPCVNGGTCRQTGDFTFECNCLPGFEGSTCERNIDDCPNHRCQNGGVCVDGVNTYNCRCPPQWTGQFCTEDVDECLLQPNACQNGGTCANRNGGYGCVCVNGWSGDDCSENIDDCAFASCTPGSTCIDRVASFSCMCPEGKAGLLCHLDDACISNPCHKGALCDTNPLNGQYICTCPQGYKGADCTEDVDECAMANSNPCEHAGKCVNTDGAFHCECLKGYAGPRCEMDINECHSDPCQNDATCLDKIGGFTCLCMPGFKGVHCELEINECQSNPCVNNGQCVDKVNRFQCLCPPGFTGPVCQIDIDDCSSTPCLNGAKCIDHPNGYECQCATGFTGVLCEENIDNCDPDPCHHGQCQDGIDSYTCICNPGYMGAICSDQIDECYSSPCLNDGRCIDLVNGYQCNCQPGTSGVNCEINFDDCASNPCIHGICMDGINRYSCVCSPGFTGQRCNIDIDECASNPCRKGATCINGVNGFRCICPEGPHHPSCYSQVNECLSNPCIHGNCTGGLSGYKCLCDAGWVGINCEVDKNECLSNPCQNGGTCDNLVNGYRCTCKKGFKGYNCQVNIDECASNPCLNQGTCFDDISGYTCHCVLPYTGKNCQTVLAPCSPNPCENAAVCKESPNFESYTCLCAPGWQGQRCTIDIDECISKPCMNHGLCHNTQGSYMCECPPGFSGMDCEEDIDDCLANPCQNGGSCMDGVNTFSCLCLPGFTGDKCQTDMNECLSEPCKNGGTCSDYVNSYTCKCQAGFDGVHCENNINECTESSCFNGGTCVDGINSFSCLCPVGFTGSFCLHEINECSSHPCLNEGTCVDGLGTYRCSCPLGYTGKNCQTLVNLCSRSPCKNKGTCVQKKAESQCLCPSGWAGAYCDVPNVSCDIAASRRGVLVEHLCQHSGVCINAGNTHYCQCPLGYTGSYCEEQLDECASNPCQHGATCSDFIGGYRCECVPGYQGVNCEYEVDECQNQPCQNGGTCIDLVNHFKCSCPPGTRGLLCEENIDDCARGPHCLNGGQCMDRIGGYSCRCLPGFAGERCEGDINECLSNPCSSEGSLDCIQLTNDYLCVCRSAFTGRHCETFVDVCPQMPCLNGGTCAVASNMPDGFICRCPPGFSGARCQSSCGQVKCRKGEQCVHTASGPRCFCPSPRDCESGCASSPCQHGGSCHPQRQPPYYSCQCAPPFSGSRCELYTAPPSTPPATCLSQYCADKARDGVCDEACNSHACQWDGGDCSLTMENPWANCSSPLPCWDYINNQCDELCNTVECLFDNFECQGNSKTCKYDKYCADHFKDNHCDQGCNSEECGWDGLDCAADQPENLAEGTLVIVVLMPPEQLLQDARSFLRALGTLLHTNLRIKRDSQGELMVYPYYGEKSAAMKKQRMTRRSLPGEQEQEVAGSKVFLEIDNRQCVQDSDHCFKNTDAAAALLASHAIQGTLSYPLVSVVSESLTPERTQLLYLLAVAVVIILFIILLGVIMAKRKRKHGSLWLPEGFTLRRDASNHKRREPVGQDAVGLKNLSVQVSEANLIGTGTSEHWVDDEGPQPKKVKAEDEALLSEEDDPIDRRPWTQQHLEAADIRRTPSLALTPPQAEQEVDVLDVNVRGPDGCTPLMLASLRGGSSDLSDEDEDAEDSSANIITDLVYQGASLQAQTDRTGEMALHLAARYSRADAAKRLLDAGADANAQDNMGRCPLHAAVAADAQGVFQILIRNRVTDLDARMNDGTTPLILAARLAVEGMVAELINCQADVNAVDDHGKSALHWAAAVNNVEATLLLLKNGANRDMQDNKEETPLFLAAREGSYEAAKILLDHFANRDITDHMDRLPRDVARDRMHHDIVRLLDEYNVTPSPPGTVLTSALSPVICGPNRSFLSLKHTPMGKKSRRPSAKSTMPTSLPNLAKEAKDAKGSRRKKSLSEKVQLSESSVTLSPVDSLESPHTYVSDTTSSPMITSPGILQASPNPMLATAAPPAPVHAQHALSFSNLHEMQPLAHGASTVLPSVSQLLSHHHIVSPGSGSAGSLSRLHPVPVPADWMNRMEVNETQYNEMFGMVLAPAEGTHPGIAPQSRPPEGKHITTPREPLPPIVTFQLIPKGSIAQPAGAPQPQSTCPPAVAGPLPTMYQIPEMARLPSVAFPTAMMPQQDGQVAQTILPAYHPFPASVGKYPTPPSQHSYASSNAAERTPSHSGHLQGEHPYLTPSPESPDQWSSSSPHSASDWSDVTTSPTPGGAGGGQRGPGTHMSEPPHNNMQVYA

In the case of `CCOC(=O)[C@H](Cc1ccccc1)NC(=O)OC1CC(CCC2CC(CC)=NO2)OC2(CCCC(COC(=O)NCCC(C)C)O2)C1` (stereo not given in full), the composite z-score in assay [1] was -0.436; in assay [2], -0.235; in assay [3] it was -0.0692; in [4], 0.354; in [5], 0.165; in assay [6], 0.418. Further, the composite z-score in assay [7] is 0.86; in assay [9], -0.0729; in [10], -0.218. The z-score in [8] is 0.309 (inactive).
With `CC(C)(C)N1C(=O)[C@H]2[C@H]3[C@H](O)C=CC(=O)[C@@H]3CC[C@H]2C1=O`, the composite z-score in assay [1] was -0.623; in assay [2], 0.0741; in assay [3] it was -0.132; in [4], 0.412; in assay [5], 0.437; in [6] it was -0.261. The composite z-score came out at 0.368 in assay [7], 0.229 in [9] and 0.0251 in assay [10]. In addition, the z-score in [8] is -0.757 (inactive).
For the compound `CO[C@@H]1COC(=O)[C@@H](C)COC(=O)[C@@H](C)NC(=O)CC=C[C@@H]1C`, the composite z-score in assay [1] was -0.538; in assay [2], 0.544; in assay [3], -0.133; in assay [4] it was 0.231; in assay [5] it was 0.198; in [6] it was -0.308. For the same compound, the values for the composite z-score in [7], in [9] and in assay [10] were 0.675, -0.235 and -0.342, respectively. The z-score in assay [8] was 0.156 (inactive).
Turning to `CO[C@H]1COC(=O)CCC[C@@H](C)[C@H](OC)COC(=O)[C@@H](C)NC(=O)CC=C[C@@H]1C`, the composite z-score in assay [1] is -0.467; in assay [2], 2.11; in assay [3], -0.235; in [4] it was -0.0534; in assay [5], -0.314; in assay [6], -0.523. The composite z-score in assay [7] was -0.723; in assay [9] it was 0.0835; in [10] it was -0.0994. Also, the z-score in assay [8] was 0.947 (inactive).
Regarding `COc1cccc([C@@H]2Oc3ccc(OC)cc3C(=O)[C@H]2O)c1`, the composite z-score in [1] is -0.457; in assay [2], 0.0796; in assay [3], 0.0288; in assay [4] it was 0.209; in assay [5] it was 0.5; in assay [6], 0.788. Moreover, the composite z-score in [7] is 1.04; in assay [9] it was -0.0662; in [10], -0.0994. For the same compound, in assay [8], the z-score was 7.25 (inactive).
Turning to `COc1ccc(O[C@H]2C=C[C@@H](c3ccccc3)O[C@@H]2COC(=O)CCC(C)=NOC[C@@H](O)[C@H]2O[C@@H]3OC(C)(C)O[C@@H]3[C@H]2O)cc1`, the composite z-score in [1] is -0.522; in assay [2] it was 0.62; in assay [3], -0.102; in assay [4] it was 0.497; in assay [5] it was 0.624; in assay [6], 0.0094. For the same compound, the composite z-score was 0.724 in assay [7], 0.659 in assay [9] and -0.0994 in assay [10]. The z-score in [8] was 0.452 (inactive).
Take `CCOC(=O)[C@H](CC(C)C)NC(=O)CCC1CC(OC(=O)NCc2ccc3c(c2)OCO3)CC2(CCCC(COC(=O)NCc3cccc(C(F)(F)F)c3)O2)O1` (stereo not given in full): the composite z-score in assay [1] is -0.109; in [2] it was -0.249; in [3], -0.0841; in assay [4], 0.371; in assay [5] it was 0.421; in [6] it was 0.0839. Further, the composite z-score in assay [7] was 0.445; in assay [9] it was 0.0884; in assay [10], -0.0994. Also, in assay [8], the z-score is 0.31 (inactive).
For the compound `COC(=O)[C@H](C)NC(=O)CCC1CC(OC(=O)NCc2ccc3c(c2)OCO3)CC2(CCCC(COC(=O)NCC(c3ccccc3)c3ccccc3)O2)O1` (stereo not given in full), the composite z-score in assay [1] was -0.686; in [2], 0.7; in assay [3] it was -0.0541; in assay [4] it was 1.17; in [5] it was 0.994; in assay [6], 0.682. Further, the composite z-score in assay [7] amounted to 1.28; in assay [9], 0.132; in [10], 0.0201. Besides, the z-score in assay [8] was 2.96 (inactive).
Turning to `CCCNC(=O)OC[C@H]1O[C@H](CCON=C(C)CCC(=O)OC[C@H]2O[C@H](c3ccccc3)C=C[C@@H]2Oc2ccc(OC)cc2)C=C[C@@H]1Oc1ccc(OC)cc1`, the composite z-score in assay [1] is -0.302; in [2], 0.21; in assay [3], -0.127; in assay [4], -0.178; in assay [5] it was -0.843; in [6], -0.311. The composite z-score in assay [7] was -0.731; in assay [9], 0.0494; in assay [10], -0.0618. Further, the z-score in assay [8] was 0.862 (inactive).
For the compound `COc1cccc([C@H]2Oc3ccc(OC)cc3C(=NOC[C@@H](O)COCc3ccco3)[C@@H]2O)c1`, the composite z-score was -0.434 in [1]; 0.0488 in assay [2]; -0.158 in assay [3]; -1.12 in [4]; -1.29 in [5]; -0.984 in [6]. For the same compound, the composite z-score in assay [7] is -1.7; in [9] it was -0.625; in assay [10], -0.388. The z-score in assay [8] is -0.765 (inactive).
Consider `Cn1c(=O)n2n(c1=O)[C@H]1[C@H](O)[C@@H]3O[C@@H]3C(=O)[C@H]1CC2`, for which the composite z-score was -0.439 in [1]; 0.197 in [2]; -0.128 in assay [3]; 0.355 in assay [4]; 0.584 in assay [5]; -0.208 in [6]. In addition, the values for the composite z-score in assay [7], in [9] and in assay [10] were 0.712, 0.95 and 0.0053, respectively. Further, the z-score in assay [8] is 0.101 (inactive).
As for `CCOC(=O)[C@H](CC(C)C)NC(=O)CCC1CC(OC(=O)NCc2cccc3ccccc23)CC2(CCCC(COC(=O)NCc3cccc(C(F)(F)F)c3)O2)O1` (stereo not given in full), the composite z-score in assay [1] is -0.5; in assay [2] it was 0.0221; in assay [3], -0.125; in assay [4] it was 0.469; in [5], 0.611; in assay [6] it was -0.0419. For the same compound, the figures for the composite z-score in assay [7], in assay [9] and in assay [10] were 0.0188, -0.262 and 0.0749, respectively. Besides, in assay [8], the z-score was -1.03 (inactive).
For the compound `COC(=O)CC=C[C@@H](C)[C@@H](C=NO[C@@H](C)c1cc(-c2c(C)cc(C)cc2C)no1)NS(=O)(=O)c1ccc(C)cc1`, the composite z-score was 1.38 in [1]; -0.498 in assay [2]; -0.144 in assay [3]; -1.29 in [4]; -1.06 in assay [5]; -0.647 in assay [6]. The composite z-score was -0.631 in [7], -0.176 in [9] and -0.236 in assay [10]. The z-score in assay [8] is 0.295 (inactive).
For the compound `O=C(NN=C1C[C@@H](O)[C@@H](O)[C@@H]2[C@@H]3C(=O)N(Cc4ccccc4)C(=O)[C@@H]3CC[C@@H]12)OCc1ccccc1`, the composite z-score in assay [1] was -0.404; in assay [2] it was 0.408; in assay [3], -0.0229; in assay [4], 0.155; in [5] it was 0.495; in assay [6], -0.358. For the same compound, the composite z-score in assay [7] is -0.871; in assay [9] it was -0.0711; in assay [10], 0.233. The z-score in assay [8] was -0.119 (inactive).
On to `O=C(C=Cc1ccc2c(c1)OCO2)c1ccc(F)cc1`, for which the composite z-score in assay [1] is -0.0346; in [2], 0.668; in assay [3], 0.0173; in assay [4] it was 0.3; in assay [5], -0.207; in assay [6] it was -0.204. Besides, the composite z-score was -0.0248 in assay [7], 0.348 in [9] and -0.0994 in [10]. Besides, the z-score in [8] is 0.964 (inactive).
As for `CC(C)=CCCC(C)=CCON=C1C[C@@H](O)[C@@H](O)[C@@H]2[C@@H]3C(=O)N(Cc4ccccc4)C(=O)[C@@H]3CC[C@H]12`, the composite z-score in [1] is -0.402; in assay [2], -0.0325; in [3], -0.0263; in assay [4], 0.734; in [5], 0.686; in assay [6], 0.774. For the same compound, the composite z-score in [7] was 1.06; in assay [9], 0.342; in [10], -0.305. In assay [8], the z-score is 0.134 (inactive).
